Where a name gives a salt, the structure may show the parent alone.
tested on: Danio rerio larvae (5 dpf); test: habituation (activity change first vs second 5 min of 1-s interval sound, period 17) minus DMSO control (percentage points); higher = larger habituation measure than DMSO larvae; conditions: 10 µM; exposure time: 3 h pre-incubation + 3 h imaging
Procedure: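 Wild-type 5 dpf zebrafish larvae (n=48 per drug, 96-well plates, 28.5 °C) were exposed to Tocris FDA-approved library compounds at 10 µM (0.1% DMSO) for 3 h before and 3 h during imaging. Images were taken every 6 s during visual and acoustic stimuli, and larvae were tracked with Z-LaP Tracker. Each measure is the treated-group mean minus the DMSO control mean (n=844), in percentage points. This mapping covers compounds with 5-character plate codes.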

Row | SMILES | habituation
1 | COc1ccc(C(CN(C)C)C2(O)CCCCC2)cc1 (stereo unspecified) [Venlafaxine hydrochloride] | -5.52

From the supplement of paper PMC9950053
